From PubChem
AMA1 RON2 block: qHTS for Inhibitors of AMA1-RON; Towards Development of Antimalarial Drug Lead: Primary Screen | Plasmodium falciparum AMA1 (3D7) - RON2 peptide interaction | AlphaScreen AMA1-biotinylated RON2 peptide binding | Potency, µM (highest dose often 58.2 µM), for the others: at the highest dose activity change, negative = inhibition, actives largely listed as inhibitors | actives 0.2% (n = 360,000) | AID 720542, 2013;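 note: potency is the fitted concentration of half-maximal effect; 0% = vehicle wells and -100% = peptide control; nearly all actives have a fitted effect of over 45% in size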
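AMA1 (3D7) with his tag at 25 nM final met compounds first, then biotinylated RON2 peptide at 25 nM; detection used donor plus acceptor beads, 10 µg/mL apiece, read by AlphaScreen after 30 min at room temperature.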
AmpC inh detg: qHTS Inhibitors of AmpC Beta-Lactamase (assay with detergent); P00811; AmpC hydrolysis of nitrocefin, absorbance 480 nm, 0.01% Triton; Potency, µM (highest dose often 114 µM), inactives show at the highest dose activity change, negative = inhibition, most hits filed as inhibitors; actives 0.041% (n = 370,000);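 note: potency is the fitted concentration of half-maximal effect; 0% = no-compound wells and -100% = no-enzyme wells; nearly all actives have a fitted effect of over 25% in size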
Target sequence (P00811 whole entry, looked up): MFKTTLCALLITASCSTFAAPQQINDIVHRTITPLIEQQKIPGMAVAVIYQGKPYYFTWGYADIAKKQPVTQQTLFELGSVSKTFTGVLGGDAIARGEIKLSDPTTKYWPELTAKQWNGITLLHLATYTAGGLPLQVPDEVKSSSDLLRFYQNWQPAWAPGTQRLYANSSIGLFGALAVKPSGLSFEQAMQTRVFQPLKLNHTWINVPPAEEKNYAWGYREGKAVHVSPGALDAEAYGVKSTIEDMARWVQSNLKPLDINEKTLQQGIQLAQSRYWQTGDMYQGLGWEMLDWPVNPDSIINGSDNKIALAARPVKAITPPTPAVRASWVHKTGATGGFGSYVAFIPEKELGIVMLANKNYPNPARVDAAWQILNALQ
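20 mM phosphate pH 7.0 + 0.01% (detergent screen) or 0.0001% Triton X-100; 5.3 nM AmpC reagent; cpd preinc 15 min RT; nitrocefin (800 uM stock) to start; A480 q20 s × 4 min; Activity was normalised to no-enzyme and no-compound control wells.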
CHX counter: Cycloheximide Counterscreen for Small Molecule Inhibitors of Shiga Toxin; actives 12% (n = 300,000); max response, %; cell reporter, cycloheximide protein synthesis inhibition counterscreen; in the data active = max response mostly above about 13%, no sharp cut-off; inactive = mostly below about 14%; note: read at 38.3 µM for the half of the compounds with a filed dose; 0% is about no effect
SARS PLP yeast: qHTS of Yeast-based Assay for SARS-CoV PLP; S. cerevisiae expressing SARS-CoV PLpro, growth rescue; Potency, µM (doses to about 32.9 µM), for inactives: at the top dose activity, positive = growth rescue, most hits filed as activators; actives 0.19% (n = 330,000); AID 485353, 2010; calls by dose curve; note: potency is the fitted concentration of half-maximal effect; 0% is about no effect; nearly all actives have a fitted effect of over 55% in size
Shiga inhibitor: A qHTS for Small Molecule Inhibitors of Shiga Toxin; AID 2315, 2010; actives 9.2% (n = 290,000); inhibition, % at 38.7 µM; Vero cells, Shiga toxin protein synthesis inhibition reporter; in the data active = inhibition mostly above about 28%, no sharp cut-off; inactive = mostly below about 43%; note: 0% is about no effect
AmpC no deterg: qHTS Inhibitors of AmpC Beta-Lactamase (assay without detergent). AmpC nitrocefin hydrolysis, absorbance 480 nm, 0.0001% Triton. actives 0.52% (n = 330,000). Potency, µM (highest dose often 57.1 µM), for the others: top-dose activity change, negative = inhibition, actives largely listed as inhibitors;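 note: potency is the fitted concentration of half-maximal effect; plate controls were no compound for no effect and no enzyme for full effect; nearly all actives have a fitted effect of over 20% in size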
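AmpC (5.3 nM in the dispensed reagent) in 20 mM phosphate pH 7.0 with 0.01% (detergent screen) or 0.0001% Triton X-100 was preincubated with compounds for 15 min at room temperature. Nitrocefin was then added from an 800 uM solution, and hydrolysis was followed at 480 nm.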
* = called active by the depositor; ? = inconclusive; . = no result shown; [ ] = remark or other dose. Only a selection was taken, and hits are over-represented in it overall. Unless noted, calls come from the whole dose curve; as a rule, active = well fitted curve in the direction sought with a large enough effect; inconclusive = small, poorly fitted or top-dose-only effect, or another doubt; inactive = no such curve, though single readings can be large; an effect the other way counts as inactive or inconclusive.

SMILES | AMA1 RON2 block | AmpC inh detg | CHX counter | SARS PLP yeast | Shiga inhibitor | AmpC no deterg
Cc1nc2cc(NC(=O)Nc3ccc(N4CCOCC4)cc3)ccc2n1C | -1.7% | 1.9% | -0.4 | -0.7% | -5.5 | -12.9%
Cc1ccc(SCCN2CCC(C)CCC2=O)cc1 (stereo not given) | -0.7% | -9.9% | 29.2* | 8.5% | 37.6* | 22.0%
Cc1ccc(-c2nnnn2C2C/C(=N\NC(N)=S)C3OCC2O3)cc1 (stereo not given) | 71.0% | 5.1% | 19.9* | 6.0% | 39.2 | -29.1%
Cc1ccc(N2C(=O)CC(N3CCN(C)CC3)C2=O)cc1 (stereo not given) | . | -8.6% | -3.5 | -25.1% | 3.6 | -12.4%
Cc1oc2ccc(OS(C)(=O)=O)cc2c1C(=O)OC(C)C | -4.6% | ? | 12.1 | -11.9% | 32.4 | -12.0%
Cc1nc(NN)nc(NCc2ccccc2)n1 | 101.8% | ? | -3.2 | 0.3% | -6.7 | -16.3%
Nc1c(C(=O)N2CCCC2)sc2nc3c(cc12)CCCCCC3 | 4.5% | -6.0% | 44.0* | -2.4% | 102.8* | -11.5%
Cc1cccc(C(=O)N[C@H](C(=O)Nc2cc(S(=O)(=O)N3CCCCC3)ccc2C)C(C)C)c1 | -0.7%[2.32 µM] | -12.7% | 0.3 | -12.8% | -5.8 | -16.3%
CCC1CCC/C1=N\NC(=O)c1ccoc1C (stereo not given) | 8.8% | -1.0% | 37.8* | -2.0% | 86.5* | -12.4%
CSc1ccc(C2NN=C(c3ccccc3)S2)cc1 (stereo not given) | 2.2% | . | . | . | . | .
Cc1csc(NC(=O)CSc2ncc(-c3ccccc3)[nH]2)n1 | -25.1% | -8.6% | 29.5* | -6.9% | 10.2 | -13.6%
O=C(O)c1ccc(/C=C/c2nc3ccccc3c(=O)[nH]2)cc1 | 1.1% | 7.3% | 3.8 | 0.6% | -2.1 | -15.4%
O=C(O)c1cc(N2CCCC2)ccn1 | 9.6% | . | . | . | . | .
COC(=O)c1ccc(/C=C/c2ccc3cccc(OC(C)=O)c3n2)cc1 | 41.2% | ? | 56.8* | 28.3% | 117.0* | -16.6%
CCOc1ccccc1C(C(=O)NC1CCCC1)N(Cc1ccco1)C(=O)CNC(=O)c1ccco1 (stereo not given) | -3.0% | 5.5% | 12.4* | 7.6% | 13.0 | 47.5%
Cc1ccc2c(CN(C)Cc3cccc(F)c3)cc(=O)oc2c1C | 12.4% | 0.0% | 22.5* | -2.8% | 55.5 | -16.1%
Clc1cccc(OCc2nc(-c3ccncc3)no2)c1 | -0.6% | -6.5% | 33.8* | -1.6% | 45.2 | -0.7%[2.29 µM]
CSC(=NC#N)N1CCN(c2ccc(Cl)cc2)CC1 | -14.0% | -3.8% | 27.8* | -24.2% | 47.3* | -5.4%
CCOC(=O)c1sc(-c2ccc(OC)cc2)cc1N | 37.9% | ? | 43.9* | -8.9% | 131.7* | -8.2%
Cc1ccc2nc(NS(C)(=O)=O)sc2c1 | -5.3% | -6.1% | 5.9 | -0.7% | 32.9 | -9.9%
CC(NC(=O)Nc1ccccc1)C(c1cccs1)N1CCOCC1 (stereo not given) | 2.6% | ? | -2.3 | 4.4% | -1.7 | -12.4%
Cc1ccn2cc(-c3ccc4c(c3)NC(=O)CO4)nc2c1 | 4.6% | 5.6% | 31.9 | -2.1% | 75.2* | -18.3%
Cc1nc(-c2ccc(S(=O)(=O)N3CCN(C4c5ccccc5-c5ccccc54)CC3)s2)cs1 | -3.3% | 4.8% | 29.7* | 0.9% | 93.7* | -36.8%
O=C(O)c1ccc2c(c1)C(=O)N(c1cccc(C(=O)/C=C/c3ccccc3)c1)C2=O | 5.7% | -5.7% | 28.4* | -0.4% | 52.5* | -26.3%
Cn1c(NC(=O)/C=C\c2ccccc2)cc(=O)n(C)c1=O | -6.7% | 1.9% | 36.3* | 0.9% | 79.5* | -16.1%
SMILES | AMA1 RON2 block | AmpC inh detg | CHX counter | SARS PLP yeast | Shiga inhibitor | AmpC no deterg
Cc1ccc(/C=C/C(=O)c2c(C)nc3ccccn23)cc1 | ? | 3.1% | 39.5* | -10.7% | 69.7* | 30.6%
CC(Nc1nc(-c2ccc3c(c2)NC(=O)CO3)cs1)c1ccccc1 (stereo not given) | -12.9% | -2.2% | 18.3* | 0.2% | 41.4 | -41.7%
Cc1nc(=O)cc(-c2ccccc2)n1-c1ccccc1 | 5.7% | ? | -3.5 | 2.1% | 20.8 | -17.0%
COc1ccccc1NC(=O)Cn1nc(-c2ccc(Cl)cc2)c2ccccc2c1=O | -4.9% | 3.9% | 15.6* | 2.0% | -4.3 | -1.5%
Cc1csc(NC(=O)Cn2nc(C)c([N+](=O)[O-])c2C)n1 | 62.6% | -8.0% | 0.9 | 0.2% | -7.4 | -9.5%[11.4 µM]
CCOCC(=O)Nc1ccc(S(=O)(=O)N2CCOCC2)cc1 | 13.3% | -1.0% | -0.8 | -2.8% | -6.2 | -8.3%
O=C(/C=C/c1ccc([N+](=O)[O-])cc1)c1ccccc(=O)c1O | 44.4% | . | . | . | . | .
CC(=O)c1ccc(Nc2nc(N3CCOCC3)nc(N3CCOCC3)n2)cc1 | -7.2% | 5.0% | 17.2* | 1.2% | 31.4 | -2.1%
COc1ccc(CCNC(=O)c2nnc(Cc3ccc(Cl)cc3)o2)cc1OC | 14.5% | ? | -2.9 | 1.4% | 12.8 | 42.5%
N=C1CCC(=N)c2c1c(O)c1ccccc1c2O | 20µM* | -10.2% | 12.8* | -4.2% | 3.8 | -53.3%
COc1ccc2cc(C(=O)NCc3ccco3)c(=O)oc2c1 | 11.5% | 0.7% | 33.5* | 1.9% | 59.7* | -22.7%
Cc1ccc(C)c(NC(=O)Cn2c([N+](=O)[O-])cnc2C)c1 | -2.2% | -11.9% | 1.7 | -1.5% | -6.0 | -9.0%
Oc1ccc(/C=C/c2ccc3cccc(O)c3n2)cc1Br | 76.6% | ? | 50.3* | -10.3% | 67.9* | ?
CCOC(=O)C1CCCN(C(=O)c2cc3ccc(OC)cc3[nH]2)C1 (stereo not given) | -3.8% | -7.3% | 22.9* | -2.1% | 36.1 | 19.3%
O=C(NCc1nc2ccccc2[nH]1)c1cccc(S(=O)(=O)N2CCOCC2)c1 | -0.3% | -2.7% | -1.1 | -0.8% | -10.3 | -16.8%
O=C(Nc1ccc(Cl)cc1)OCc1cc(-c2ccccc2Cl)on1 | -3.6% | 1.0% | -2.4 | -1.1% | 5.4 | -24.9%
CCCCNC(=O)c1c(N)n(/N=C/c2ccccn2)c2nc3ccccc3nc12 | . | -0.1% | 14.3 | -4.6% | 9.3 | -14.4%
Oc1ccccc1C1NN=C(c2ccccc2)S1 (stereo not given) | 68.7% | ? | 33.2* | -5.3% | 56.1* | -9.7%
CCOc1cccc2cc(C(=O)NCc3ccc(F)cc3)c(=N)oc12 | 2.6% | -13.6% | 5.5 | 2.3% | -15.4 | -15.4%
COc1ccc(-n2nc(C(=O)NCC(=O)N3CCN(C)CC3)c3ccccc3c2=O)cc1OC | -7.1% | 0.8% | -0.8 | 13.4% | 19.3 | -0.2%
O=S(=O)(CCN1CCOCC1)c1ccc(Oc2ccc(S(=O)(=O)CCN3CCOCC3)cc2)cc1 | -1.1% | 0.3% | -2.3 | -2.5% | -2.8 | 72.3%
